# Several values for one entry are separate records, joined by “and”; a condition that tells them apart may be missing. Equal values may be shown once. Compounds without any hit were thinned out: in the full panel of roughly 83,000, 20% have a hit.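 Plates (96-well) were seeded with cells, treated with compound at one concentration, and incubated for 48 hours before percent growth was determined.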 Values without a mark were called inactive. Activity calls are given as the source filed them. Rule for the calls: active = growth percent below 10; inactive = the rest.
# Tested on: HCC-2998 colon
# Assay: NCI-60 one-dose screen, 48 h (100 = growth as untreated, 0 = no growth, -100 = all killed)
# Conditions: 10 µM unless noted
row,SMILES,growth
1,O=C1C=CC(=O)N1C1c2ccccc2-c2ccccc21,114%
2,CCOC(=O)/C=C/c1ccc([N+](=O)[O-])o1,95.7%
3,COC(=O)c1nc(=S)[nH]c(C(=O)OC)c1C(=O)c1ccc2ccccc2c1,113%
4,CC(=Nc1ccc(N(C)C)cc1)c1ccccc1,58.2%
5,O=C1NC(=O)/C(=C/C=C/c2ccccc2)S1,13.2%
6,Oc1c(Br)c(Br)c(O)c(Br)c1Br,128%
7,Cc1cc2nc(CS)[nH]c2cc1C,102%
8,COc1ccc2nc3cc(Cl)ccc3c(NCCNc3c4ccc(Cl)cc4nc4ccc(OC)cc34)c2c1,-82.2% (active)
9,CC1(C)CC([P+](c2ccccc2)(c2ccccc2)c2ccccc2)=NN1,18.1%
10,S=C(NCCNC(=S)[S][Sn]([c]1ccccc1)([c]1ccccc1)[c]1ccccc1)[S][Sn]([c]1ccccc1)([c]1ccccc1)[c]1ccccc1,-82.4% (active)
11,O=C1c2ccccc2C(=O)c2sc(Nc3cccc(Cl)c3)nc21,-34.3% (active)
12,CCCCCCCCCCCCCCCC[N+](C)(CCO)Cc1cnc[nH]1 (centres undefined),-70.5% (active)
13,C/C=C1\SC(=S)NC1=O,85%
14,Cn1c2c(c3ccccc31)CCN1C[C@@H]3CCCC[C@H]3C[C@@H]21,-4.34% (active)
15,O=C1OCc2cccc3cccc1c23,106%
16,O=C(Nc1ccccc1)c1cc(Cl)ccc1O,89.1%

# Tested on: KM12 colon
# Assay: as above
# Conditions: 10 µM unless noted
row,SMILES,growth
1,O=C1c2ccccc2C(=O)N1c1ccccc1,107%
2,c1ccc2c(c1)Nc1cc3ccccc3cc1N2,44.2%
3,CCC(CCCN(CC)CCc1ccccc1)OC(=O)c1cc(OC)c(OC)c(OC)c1 (centres undefined),96.6%
4,O=C(Nc1cccc(Br)c1)Oc1ccc(Cl)c2cccnc12,30.5% [100 µM]
5,CCCCCCC(C)c1ccccc1O (centres undefined) (tested in a mixture with another compound),107%
6,O=C1c2cccnc2-c2nccc3c2c1nc1cc(Br)ccc13,-96.7% (active) and -76.7% (active)
7,CNc1ccc(N)cc1,107%
8,Cc1c2ccccc2c(C)c2c1ccc1ccccc12,89.3%
9,O=[N+]([O-])c1ccc(N=Nc2ccc(O)cc2O)cc1,64.3%
10,CN(C)CCOc1ccc2c(c1)C(=O)/C(=C\c1ncc([N+](=O)[O-])n1C)C2,-68% (active)
11,C1=C(c2ccccc2)C(c2ccc(OCCN3CCCCC3)cc2)Oc2ccccc21 (centres undefined),46.4%
12,CN(C)C(=O)SC1=C(c2c(Cl)cccc2Cl)C(=O)c2ccccc21,99.4%
13,N#CSCc1ccc(CSC#N)c(Cl)c1,69.3%
14,COc1ccccc1/C=C\C(=O)c1ccccc1,29.5%
15,O=C1C=CC(=O)N1C1c2ccccc2-c2ccccc21,107%
16,COC(=O)c1nc(=S)[nH]c(C(=O)OC)c1C(=O)c1ccc2ccccc2c1,107%
17,CC1OC2CC(=O)OC2C2=C1C(=O)c1c(O)cccc1C2=O (centres undefined),24.7%
18,CC(=Nc1ccc(N(C)C)cc1)c1ccccc1,42.6%
19,Oc1c(Br)c(Br)c(O)c(Br)c1Br,110%
20,Cc1cc2nc(CS)[nH]c2cc1C,88%
21,COc1ccc2nc3cc(Cl)ccc3c(NCCNc3c4ccc(Cl)cc4nc4ccc(OC)cc34)c2c1,-71.8% (active)
22,S=C(NCCNC(=S)[S][Sn]([c]1ccccc1)([c]1ccccc1)[c]1ccccc1)[S][Sn]([c]1ccccc1)([c]1ccccc1)[c]1ccccc1,-99.4% (active)
23,O=C1c2ccccc2C(=O)c2sc(Nc3cccc(Cl)c3)nc21,24.6%
24,CCCCCCCCCCCCCCCC[N+](C)(CCO)Cc1cnc[nH]1 (centres undefined),-97.7% (active)
25,C/C=C1\SC(=S)NC1=O,106%
26,Cn1c2c(c3ccccc31)CCN1C[C@@H]3CCCC[C@H]3C[C@@H]21,-32.3% (active)
27,O=C1OCc2cccc3cccc1c23,104%
28,O=C(Nc1ccccc1)c1cc(Cl)ccc1O,47%
